The whole screen tested about 5,500 compounds, of which about 2,000 (36%) were called active. About 18% were inconclusive and are not listed. Rule as the data show it: active = normalized growth mostly below about 0.91 (no sharp cut-off); inconclusive = no clear call, values can overlap the other calls; inactive = mostly above about 0.92. This is one part of the list.
Assay: chemical genetic growth profiling, strain panel (AID 1159580);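 also: tested at 20 µM; growth read once vehicle control cultures reached saturation at 30 °C; 1 = growth at the plate median or of vehicle wells; lower values mean less growth of the strain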
Conditions: growth OD
[1] = S. cerevisiae deletion strains, locus YAL013W, strain DEP1, hits give low values
[2] = S. cerevisiae deletion strains, locus YBR229C, strain ROT2, hits give low values
[3] = S. cerevisiae deletion strains, locus YDL101C, strain DUN1, hits give low values
[4] = S. cerevisiae deletion strains, locus YDL134C, strain PPH21, hits give low values
[5] = S. cerevisiae deletion strains, locus YDR150W, strain NUM1, hits give low values
[6] = S. cerevisiae deletion strains, locus YEL061C, strain CIN8, hits give low values
[7] = S. cerevisiae deletion strains, locus YGR078C, strain PAC10, hits give low values
[8] = S. cerevisiae deletion strains, locus YHR030C, strain SLT2, hits give low values
[9] = S. cerevisiae deletion strains, locus YHR087W, strain rtc3, hits give low values
[10] = S. cerevisiae deletion strains, locus YJR043C, strain POL32, hits give low values
[11] = S. cerevisiae deletion strains, locus YJR075W, strain HOC1, hits give low values
[12] = S. cerevisiae deletion strains, locus YLR039C, strain RIC1, hits give low values
[13] = S. cerevisiae deletion strains, locus YLR058C, strain SHM2 (second series), hits give low values
[14] = S. cerevisiae deletion strains, locus YLR085C, strain ARP6, hits give low values
[15] = S. cerevisiae deletion strains, locus YLR262C, strain YPT6, hits give low values
[16] = S. cerevisiae deletion strains, locus YML094W, strain GIM5, hits give low values
[17] = S. cerevisiae deletion strains, locus YMR219W, strain ESC1, hits give low values
[18] = S. cerevisiae deletion strains, locus YMR263W, strain SAP30, hits give low values
[19] = S. cerevisiae deletion strains, locus YNL153C, strain GIM3, hits give low values
[20] = S. cerevisiae deletion strains, locus YNL298W, strain CLA4 (second series), hits give low values
[21] = S. cerevisiae deletion strains, locus YNL322C, strain KRE1, hits give low values
[22] = S. cerevisiae deletion strains, locus YNR030W, strain Alg12, hits give low values
[23] = S. cerevisiae deletion strains, locus YOL006C, strain TOP1, hits give low values
[24] = S. cerevisiae deletion strains, locus YPL055C, strain LGE1, hits give low values
[25] = S. cerevisiae deletion strains, locus YPL241C, strain CIN2, hits give low values
[26] = S. cerevisiae deletion strains, locus YPR135W, strain CTF4, hits give low values
[27] = S. cerevisiae deletion strains, locus YAL040C, strain CLN3, hits give low values
[28] = S. cerevisiae deletion strains, locus YCL061C, strain MRC1 (second series), hits give low values
[29] = S. cerevisiae deletion strains, locus YDR363W, strain ESC2, hits give low values
[30] = S. cerevisiae deletion strains, locus YER002W, strain NOP16, hits give low values
[31] = S. cerevisiae deletion strains, locus YNL175C, strain NOP13, hits give low values
[32] = S. cerevisiae deletion strains, locus YNL197C, strain WHI3, hits give low values
[33] = S. cerevisiae deletion strains, locus YNL224C, strain SQS1, hits give low values
[34] = S. cerevisiae deletion strains, locus YOR083W, strain WHI5 (second series), hits give low values
[35] = S. cerevisiae deletion strains, locus YGR229C, strain SMI1, hits give low values
[36] = S. cerevisiae deletion strains, locus YMR307W, strain GAS1, hits give low values

Measured: normalized growth

O=C(CCN1CCOCC1)c1ccc2c(c1)OCCO2
inactive: [1] 0.979 | [2] 0.982 | S. cerevisiae deletion strains, locus YCL061C, strain MRC1, hits give low values 1.01 | [3] 1.01 | [5] 1.01 | [7] 0.987 | [9] 0.988 | [10] 0.996 | [11] 1.01 | [13] 0.989 | [17] 0.99 | [18] 1 | [19] 1.03 | [20] 0.852 | [21] 0.968 | [24] 0.982 | [26] 0.737
active: [4] 0.836 | [6] 0.694 | [8] 0.51 | [12] 0.637 | [14] 0.259 | [15] 0.703 | [16] 0.802 | [22] 0.787 | [23] 0.708 | [25] 0.769

O=C(OCCN1CCOCC1)C1(c2ccccc2)CCCCC1
inactive: [1] 1.07 | [27] 1.01 | [28] 1 | [5] 1.01 | [29] 1 | [30] 1.01 | [31] 1.01 | [32] 0.999 | [33] 0.996 | [21] 1.01 | [34] 1 | [24] 1.02 | [25] 0.999

O=C(c1ccc2c(c1)OCCO2)N1CCCCC1
inactive: [27] 0.989 | [28] 0.991 | [5] 1.01 | [29] 1.06 | [30] 0.986 | [35] 1.01 | [11] 1.03 | [18] 1 | [36] 1.01 | [19] 0.98 | [31] 0.992 | [32] 0.976 | [33] 1 | [21] 1.02 | [34] 0.993

CCNS(=O)(=O)c1cc(Cl)sc1Cl
inactive: [1] 0.992 | [2] 1.02 | [3] 0.99 | [4] 1.01 | [5] 0.947 | [6] 0.995 | [7] 1 | [35] 0.994 | [8] 1.05 | [9] 1 | [10] 1.01 | [11] 1.01 | S. cerevisiae deletion strains, locus YKL190W, strain CNB1, hits give low values 1 | [12] 0.989 | [13] 1.04 | [14] 0.983 | [15] 0.985 | [16] 1.01 | [17] 0.994 | [18] 1.01 | [36] 0.976 | [19] 1.01 | [20] 1.05 | [21] 0.992 | [22] 1.01 | [23] 1.02 | [24] 1.12 | [25] 1.01 | [26] 1.13 | S. cerevisiae strains, strain wild type, hits give low values 0.998
